# Only some compounds are listed: those with a hit (about 1.5% of all), similar ones and a draw of the others.
# FEN1 inhibitor – qHTS Assay for the Inhibitors of Human Flap endonuclease 1 (FEN1) | P39748 | Recombinant FEN1 flap cleavage, fluorescence, 15 min | Potency, µM (top dose mostly 114 µM), actives largely listed as inhibitors | 390,000 tested, 0.35% active | AID 588795, 2011; also: nearly all actives have a fitted effect of over 65% in size
# Target sequence (P39748 whole entry, looked up): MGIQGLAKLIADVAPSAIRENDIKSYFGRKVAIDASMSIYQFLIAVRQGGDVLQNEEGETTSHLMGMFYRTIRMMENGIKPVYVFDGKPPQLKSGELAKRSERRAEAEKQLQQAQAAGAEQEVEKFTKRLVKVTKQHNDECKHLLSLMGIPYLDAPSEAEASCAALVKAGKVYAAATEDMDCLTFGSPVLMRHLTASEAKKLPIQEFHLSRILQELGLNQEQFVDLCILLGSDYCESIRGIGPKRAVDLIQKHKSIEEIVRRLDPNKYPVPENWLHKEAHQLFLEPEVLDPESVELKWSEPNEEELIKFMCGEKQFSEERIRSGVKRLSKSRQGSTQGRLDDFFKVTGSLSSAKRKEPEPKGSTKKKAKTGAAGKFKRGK
#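 In this screen, 50 nM flap DNA substrate was added to 10 nM FEN1 pretreated with compound for 15 min at room temperature; cleavage was followed with reads at 0 and 15 min, and Hill fitting gave concentration–response parameters.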
# RECQ1 helicase – qHTS Assay for Inhibitors of RecQ-Like Dna Helicase 1 (RECQ1) | ATP-dependent DNA helicase Q1 (Homo sapiens), P46063 | RECQ1 DNA unwinding, red fluorescence kinetic read | Potency, µM (titrated, usually from 57.3 µM), usual class: inhibitors | 240,000 tested, 0.54% active | AID 2549, 2010; also: nearly all actives have a fitted effect of over 30% in size
#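 RECQ1T1 50 nM; forked duplex (20 bp + 30-nt ss tails) 200 nM, ATP 2 mM final; pH 8.0, 2 mM MgCl2, 2.5 ug/ml poly(dI-dC); 15 min compound preincubation; discontinuous kinetic read over 2 h at RT.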
# WRN inhibitor – qHTS for Inhibitors of WRN Helicase; Bifunctional 3'-5' exonuclease/ATP-dependent helicase WRN (Homo sapiens), Q14191; WRN helicase unwinding, fluorescent forked duplex, kinetic; Potency, µM (titrated, usually from 114 µM), usual class: inhibitors; 360,000 tested, 0.46% active; AID 651768, 2012; also: nearly all actives have a fitted effect of over 55% in size
#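 Fluorescence dequenching readout, ex 525 nm/em 598 nm, kinetic mode: forked duplex DNA (100 nM final) with adjacent fluorophore and quencher unwound by WRN (20 nM final) with 2 mM ATP. Compound preincubation 15 min, room temperature.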
# APE1 inh-1 – qHTS Assay for Inhibitors of the Human Apurinic/apyrimidinic Endonuclease 1 (APE1) | DNA repair nuclease/redox regulator APEX1 (Homo sapiens), P27695 | recombinant APE1, TAMRA/BHQ-2 abasic DNA cleavage fluorescence | Potency, µM (series often up to 65.8 µM), actives largely listed as inhibitors | 350,000 tested, 0.35% active; also: nearly all actives have a fitted effect of over 55% in size
# Target sequence (P27695 whole entry, looked up): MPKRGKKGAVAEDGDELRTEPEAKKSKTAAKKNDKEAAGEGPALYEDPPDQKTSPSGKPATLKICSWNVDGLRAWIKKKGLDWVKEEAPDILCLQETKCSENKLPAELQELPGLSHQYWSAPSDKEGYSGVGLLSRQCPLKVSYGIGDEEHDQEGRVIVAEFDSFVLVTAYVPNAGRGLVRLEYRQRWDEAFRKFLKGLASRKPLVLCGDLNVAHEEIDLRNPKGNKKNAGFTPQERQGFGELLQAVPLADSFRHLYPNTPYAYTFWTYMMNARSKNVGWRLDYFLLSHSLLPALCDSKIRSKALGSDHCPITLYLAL
#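 APE1 at 0.75 nM final was preincubated with compound 15 min at room temperature, then 50 nM double-stranded THF abasic-site substrate (5'-TAMRA/3'-BHQ-2) was added. Fluorescence (ex 525/em 598 nm) was read kinetically; third-minus-first read gave activity.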
# BLM inh – qHTS Assay for Inhibitors of Bloom's syndrome helicase (BLM). RecQ-like DNA helicase BLM (Homo sapiens), P54132. recombinant BLM DNA unwinding, fluorescence dequenching. Potency, µM (doses to about 56.1 µM), most hits filed as inhibitors. 350,000 tested, 0.2% active; also: nearly all actives have a fitted effect of over 35% in size
# PI5P4Ka inh – qHTS for Inhibitors of phosphatidylinositol 5-phosphate 4-kinase (PI5P4K); PI5P4Kalpha enzyme, ADP-Glo luminescence, 60 min; hits give low values; max response, %; 330,000 tested, 1.2% active; AID 652105, 2013; active = max response of -50% or lower; inconclusive = between -30% and -50%; inactive = -30% or higher; also: value at the top dose of about 77 µM
#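 Quantitative HTS of the MLSMR library against PI5P4Kalpha with substrate. ATP added last at 5 microM final; room temperature, 60 minutes. Remaining ATP depleted, ADP converted and read as luminescence.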
# APE1 dye cs – Counterscreen for APE1 Inhibitors: Fluorescent Dye Displacement Assay; shares compounds with APE1 inh-1; DNA fluorescent dye displacement counterscreen, fluorescence; Potency, µM (doses to about 28.5 µM), actives largely listed as inhibitors; 480 tested, 7% active;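 also: loss of thiazole orange fluorescence as the dye is displaced from duplex DNA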
# EndoIV counter – Counterscreen for APE1 Inhibitors: qHTS Assay for Inhibitors of Endonuclease IV | E. coli Endo IV, fluorogenic AP-site DNA cleavage | 560 tested, 4% active | shares compounds with APE1 inh-1 | Potency, µM (highest dose often 27.1 µM), usual class: inhibitors
# APE1 inh-2 – Confirmation qHTS Assay for Inhibitors of the Human Apurinic/apyrimidinic Endonuclease 1 (APE1); shares compounds with APE1 inh-1; purified APE1, fluorogenic abasic-site DNA cleavage; Potency, µM (top dose mostly 57.1 µM), most hits filed as inhibitors; 750 tested, 44% active; AID 2572, 2010; also: nearly all actives have a fitted effect of over 30% in size
# APE1 FP inh – qHTS FP-Based Assay for Inhibitors of the Human Apurinic/apyrimidinic Endonuclease 1 (APE1). AID 2573, 2010. 480 tested, 7% active. APE1 binding to TAMRA-labelled double-stranded DNA, fluorescence polarization displacement. Potency, µM (series often up to 28.5 µM), actives largely listed as inhibitors. shares compounds with APE1 inh-1
# A number is an active result; i = inactive; ? = inconclusive; nt = no result shown; ! = repeats disagree; [ ] = remark or other dose. Unless noted, calls follow the shape of the dose curve; as a rule, active = well fitted curve in the direction sought with a large enough effect; inconclusive = small, poorly fitted or top-dose-only effect, or another doubt; inactive = no such curve, though single readings can be large; an effect the other way counts as inactive or inconclusive.
SMILES,FEN1 inhibitor,RECQ1 helicase,WRN inhibitor,APE1 inh-1,BLM inh,PI5P4Ka inh,APE1 dye cs,EndoIV counter,APE1 inh-2,APE1 FP inh
COC(=O)C1=C(C(=O)OC)[C@@H]2Nc3ccccc3[C@@]23C[C@@H](C(=O)OC)N(S(=O)(=O)c2ccc4c(c2)OCCN4C)C3=N1,nt,i[11.5 µM],nt,i[12.4 µM],i[12.4 µM],nt,nt,nt,nt,nt
CO/N=C(\C(=O)N[C@@H]1C(=O)N2C(C(=O)O)=C(COC(C)=O)CS[C@@H]12)c1csc(N)n1,nt,i,nt,nt,i,nt,i,i,28.2µM,i
O=Cc1ccc2oc3nc4n(c(=O)c3c(=O)c2c1)CCCS4,50µM,13µM,20µM,?,28µM,-73,nt,nt,32µM,nt
COc1cc(/C=N/Nc2ccc(C(=O)O)cc2)ccc1O,i,i,i,14µM,i,i,i,i,14µM,i
CCCNC[C@H](O)COc1ccccc1C(=O)CCc1ccccc1,nt,i,nt,i,i,nt,nt,nt,nt,nt
COc1ccc(C(=O)CSc2nnc(-c3ccco3)c(-c3ccco3)n2)cc1,?,i,?,18µM,?,-57,?,i,?,?
O=C(N/N=C/c1c[nH]c2ccccc12)c1ccc(Cl)cc1,i,nt,i,i,i,i,nt,nt,nt,nt
COc1ccc(-c2nc(SCC(=O)Nc3ccccc3)c(-c3ccc(F)cc3)[nH]2)cc1OC,?,nt,nt,nt,i,nt,nt,nt,nt,nt
O=c1c(OC2OC(CO)C(O)C(O)C2OC2OC(CO)C(O)C(O)C2O)c(-c2ccc(O)cc2)oc2cc(O)cc(O)c12 (configuration not stated),?,10µM,i[11.6 µM],8.9µM,i,i,i,i,?,i
COc1ccc(CCNC(=O)c2ccc3nc(-c4ccco4)c(-c4ccco4)nc3c2)cc1OC,?,16µM,35µM,8.9µM!,14µM,-55,nt,nt,16µM,nt
Cc1ccc(NC(=O)CSc2nc3ccccc3c3nc(CCc4c(C)n[nH]c4C)nn23)cc1F,i,i,i,i,?,nt,nt,nt,?,nt
Cc1cccc(NC(=O)Cn2c(=O)n(CCCCCC(=O)NCc3ccc4c(c3)OCO4)c(=O)c3sccc32)c1,i,nt,nt,nt,i,nt,nt,nt,nt,nt
COc1cccc(NC(=O)Nc2cccn(Cc3ccccc3)c2=O)c1,i,i,i,i,i,nt,nt,nt,nt,nt
COc1ccc(OC)c(/C(C)=N/Nc2ccc(C(=O)O)cc2)c1,i,i,i,28µM,i,i,i,i,?,i
COc1ccc2c(c1)CCc1c(C(=O)Nc3c(C)nn(Cc4c(Cl)cccc4Cl)c3C)noc1-2,i,nt,nt,nt,i,nt,nt,nt,nt,nt
CC(C)c1ccc(S(=O)(=O)c2nnn3c2nc(NC2CCCC2)c2sccc23)cc1,i,nt,nt,nt,i,nt,nt,nt,nt,nt
CC(=O)c1nn(-c2cccc(Br)c2)cc1C(=O)c1ccccc1,i,i,i,?,i,i,i,i,i,i
O=C1CCCC(O)=C1N=Nc1cccc(C(=O)O)c1,?,32µM,?,10µM,i,?,i,i,13µM,i
Cn1c(CO)cnc1S(=O)(=O)Cc1c(Cl)cccc1Cl,i,nt,i,i,i,i,nt,nt,nt,nt
O=C1C2C3C=CC(CC3)C2C(=O)N1c1nccs1 (configuration not stated),i,22.4µM,39.8µM,6.31µM,i,-62.4,i,i,?,i
N#C/C(=C\c1ccc2c(c1)OCCO2)C(=O)Nc1nccs1,i,nt,i,i,i,i,nt,nt,nt,nt
CCn1cc(C(=O)O)c(=O)c2cc(F)c(N3CCN(C(=O)Nc4ccccc4)CC3)cc21,i,i,i,i,i,nt,nt,nt,nt,nt
O=C(OC1Cc2c(O)cc(O)cc2OC1c1cc(O)c(O)c(O)c1-c1c(C2Oc3cc(O)cc(O)c3CC2O)cc(O)c(O)c1O)c1cc(O)c(O)c(O)c1 (configuration not stated),nt,2.5µM,nt,0.1µM,6.3µM,nt,nt,i,0.18µM,nt
Cc1nc(N=Nc2ccc(C(=O)O)cc2)c(COP(=O)(O)O)c(C=O)c1O,nt,i,nt,?,nt,nt,nt,i,14µM,nt
COC(=O)C1=C(C)NC(C)=C(C(=O)OCCN2CCN(C(c3ccccc3)c3ccccc3)CC2)C1c1cccc([N+](=O)[O-])c1 (configuration not stated),nt,nt,nt,nt,i,nt,nt,nt,nt,nt
SMILES,FEN1 inhibitor,RECQ1 helicase,WRN inhibitor,APE1 inh-1,BLM inh,PI5P4Ka inh,APE1 dye cs,EndoIV counter,APE1 inh-2,APE1 FP inh
CC(=O)c1cccc(NC(=O)C2CCN(S(=O)(=O)c3ccc4c(c3)oc(=O)n4C)CC2)c1,i,nt,nt,nt,i,nt,nt,nt,nt,nt
CC(=O)Oc1cc(-c2coc3cc(OC(C)=O)c(OC(C)=O)c(OC(C)=O)c3c2=O)cc(OC(C)=O)c1OC(C)=O,nt,1µM,nt,0.32µM,11µM,nt,nt,i,1.1µM,nt
Nc1ncc(N=Nc2cc(C(=O)O)ccc2Cl)s1,?,?,i[11.6 µM],8.9µM,i,-54,i,i,?,?
COc1ccc(-n2c(SCC(=O)Nc3cc(C)on3)nc3ccccc3c2=O)cc1Cl,i,i,i,i,i,i,nt,nt,nt,nt
Cc1ccccc1NC(=O)CSc1nnc(-c2ccco2)c(-c2ccco2)n1,56µM,i,40µM,4.5µM,i,-66,i,i,16µM,i
Cc1cc2nc(-c3cccc(NC(=O)COc4ccc(Cl)c(C)c4)c3)oc2cc1C,i,nt,nt,nt,i,nt,nt,nt,nt,nt
O=C(O)C1C2C=CC(CC2)C1C(=O)O (configuration not stated),i,i,?,13µM,i,i,nt,nt,?,nt
Cc1nc(N=Nc2ccc(S(=O)(=O)O)cc2S(=O)(=O)O)c(COP(=O)(O)O)c(C=O)c1O,nt,i,nt,32µM!,i,nt,nt,i,i,nt
CC(=O)O[C@H]1CC2(C)[C@@H](C[C@@H](O)[C@H]3[C@@]4(C)CC[C@@H](O)[C@@H](C)[C@@H]4CC[C@@]32C)C1=C(CCC=C(C)C)C(=O)O (some centres not stated),?,i,nt,i,nt,nt,nt,i,i,nt
COc1cc2nc(N3CCCN(C)CC3)nc(OC3CCN(C)CC3)c2cc1OC,i,nt,nt,nt,nt,nt,nt,nt,nt,nt
